In PubChem BioAssay (NCATS) one finds outcome, Potency and max response data, which are given here for 13 molecules.

Several values for one entry are separate records, joined by “and”; a condition that tells them apart may be missing. Equal entries are not always repeated. Records with an inconclusive call do not appear. More than one record can exist for a structure, and the calls need not agree. Activity calls are given as the source filed them. Unless noted, calls come from the whole dose curve.

Test [1] in a line: Inducers of the Endoplasmic Reticulum Stress Response (ERSR) in human glioma: Validation (AID 504836; active = well fitted curve in the direction sought with a large enough effect; an effect the other way counts as inactive or inconclusive; note: 0% is about no effect). In a few lines:
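Stably transfected U87-MG human glioma cells carrying a GRP78-based luminescent sensor were seeded at 1000 cells/well, pin-dosed with compounds and incubated 16 h. Luciferase reagent was then added, and end-point luminescence was read after 10 min at room temperature.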

A short description of test [2]: qHTS for Inhibitors of the Functional Ribonucleoprotein Complex (vRNP) of Lassa (LASV) Arenavirus: LASV Primary Screen - GLuc reporter signal (AID 1347082; calls by dose curve; tested in HEK293 reporter line; note: series mostly up to about 57 µM; % is set by controls: 0 for no effect and ±100 for the full control effect; nearly all actives have a fitted effect of over 60% in size).
A short description of test [3]: qHTS for Inhibitors of the Functional Ribonucleoprotein Complex (vRNP) of Lassa (LASV) Arenavirus: Viability assay - alamar blue signal for LASV Primary Screen (AID 1347083; calls by dose curve; tested in HEK293 reporter line; note: series mostly up to about 57 µM; % is set by controls: 0 for no effect and ±100 for the full control effect; nearly all actives have a fitted effect of over 80% in size). A general note: Quantitative high-throughput screening tests each substance at several concentrations.
The nature of test [4]: qHTS for Inhibitors of the Functional Ribonucleoprotein Complex (vRNP) of Lymphocytic Choriomeningitis Arenaviruses (LCMV): Viability assay - alamar blue signal for LCMV Primary Screen (AID 1347085; calls by dose curve; tested in HEK293 reporter line; note: series mostly up to about 57 µM; % is set by controls: 0 for no effect and ±100 for the full control effect; nearly all actives have a fitted effect of over 80% in size).
The target in test [5] is Nucleoprotein (Lymphocytic choriomeningitis virus (strain Armstrong)) (UniProt P09992). In words: qHTS for Inhibitors of the Functional Ribonucleoprotein Complex (vRNP) of Lymphocytic Choriomeningitis Arenaviruses (LCMV): LCMV Primary Screen - GLuc reporter signal (AID 1347086). Note: series mostly up to about 57 µM; % is set by controls: 0 for no effect and ±100 for the full control effect; nearly all actives have a fitted effect of over 70% in size.
The nature of test [6]: Validation screen for inhibitors of Lassa infection (AID 463096). Note: % is set by controls: 0 for no effect and ±100 for the full control effect.
Test [7] can be described thus: Cell Viability - BJ (AID 421).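 Note: potency is the fitted concentration of half-maximal effect; cells exposed to compound for 40 hours at 37 °C before readout.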 The settings on record: BJ fibroblast viability, qHTS. In outline:
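Normal human BJ foreskin fibroblasts, 1500/well in complete medium, treated 40 hr at 37 °C. Cellular ATP by CellTiter-Glo luminescence; normalized to DMSO and 100 uM tamoxifen, AC50 from Hill fit.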

Test [8] can be described thus: Cell Viability - Hek293 (AID 427;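 active = compounds whose dose-response curve shows a full or clear partial loss of cell viability, called from curve shape rather than a numeric limit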;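 note: potency is the fitted concentration of half-maximal effect; cells exposed to compound for 40 hours at 37 °C before reading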). The settings on record: qHTS. In outline:
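HEK293 cells in complete medium were exposed to compound for 40 hr at 37 °C, then cellular ATP was read by CellTiter-Glo luminescence. Data were normalized to DMSO (basal) and 100 uM tamoxifen (100% inhibition), and AC50 came from Hill fits.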

Test [9] in a line: Cell Viability - HepG2 (AID 433).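 Note: potency is the fitted concentration of half-maximal effect; potency for ATP loss meaning cytotoxicity.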 The note with it: qHTS. In a few lines:
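In this qHTS format, a 40 h, 37 °C compound incubation of HepG2 cells in complete medium precedes a 20 min CellTiter-Glo step at room temperature. Tamoxifen and doxorubicin serve as positive controls; Hill-equation fits yield AC50.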

Test [10] can be described thus: Cell Viability - MRC5 (AID 434).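 Note: potency is the fitted concentration of half-maximal effect; potency reflects cytotoxicity seen as loss of intracellular ATP.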 The settings on record: MRC5 lung fibroblast viability, qHTS. In a few lines:
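MRC5 normal human lung fibroblasts (1500/well) were treated with compounds for 40 hr at 37 °C in complete medium, and viable cells were measured as intracellular ATP by CellTiter-Glo luminescence. AC50 came from Hill fits, normalized to DMSO and 100 uM tamoxifen.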

A short description of test [11]: Cell Viability - SK-N-SH (AID 435).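 Note: potency is the fitted concentration of half-maximal effect; compound exposure lasted 40 h at 37 °C.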 The settings on record: SK-N-SH neuroblastoma cell viability qHTS. In a few lines:
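Human neuroblastoma line, 40 h exposure at 37 °C, ATP quantified via luciferase luminescence; DMSO and 100 uM tamoxifen define 0 and 100% inhibition for AC50 fitting.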

Test [12] is described as follows: Cell Viability - HUV-EC-C (AID 542; active = well fitted curve in the direction sought with a large enough effect; an effect the other way counts as inactive or inconclusive; note: % is set by controls: 0 for no effect and ±100 for the full control effect; nearly all actives have a fitted effect of over 35% in size). In a few lines:
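HUV-EC-C human vascular endothelial cells, 1000/well, exposed to compound for 40 hr at 37 °C in complete medium. Intracellular ATP was read by CellTiter-Glo luminescence. AC50 came from Hill-equation fits of concentration-response data.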

Test [13] is described as follows: Cell Viability - Mesenchymal (AID 546; active = well fitted curve in the direction sought with a large enough effect; an effect the other way counts as inactive or inconclusive;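 note: cells exposed to compound for 40 hours before reading; 0% = DMSO only and -100% = 100 µM tamoxifen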). In a few lines:
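Normal human renal glomerulus-derived kidney mesenchymal cells, 1000 per well in complete medium, were treated with compounds for 40 hr at 37 °C. Viability was read as intracellular ATP by CellTiter-Glo luminescence; AC50 values came from Hill-equation fits of qHTS concentration-response data.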

The nature of test [14]: Cellular Toxicity (caspase-3) HepG2 (AID 654; active = well fitted curve in the direction sought with a large enough effect; an effect the other way counts as inactive or inconclusive;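 note: cells exposed to compound for 16 hours before reading; 0% = DMSO alone and 100% = caspase signal from 100 µM tamoxifen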). In outline:
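HepG2 cells (1500/well) were treated 16 h at 37 °C in complete medium, then caspase 3/7 activity was read by Caspase-Glo luminescence. Data were normalized to DMSO and 100 uM tamoxifen; AC50 came from Hill-equation fits of qHTS concentration-response.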

Test [15] is described as follows: Cellular Toxicity (caspase-3) HUV-EC-C (AID 656; active = well fitted curve in the direction sought with a large enough effect; an effect the other way counts as inactive or inconclusive;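 note: 0% = DMSO basal and 100% = 100 µM tamoxifen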). In a few lines: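 Concentration-dependent caspase 3/7 induction was assessed in HUV-EC-C cells exposed for 16 hours. Data scaled between DMSO and tamoxifen (100 uM) controls.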
The nature of test [16]: Cellular Toxicity (caspase-3) SHSY5Y (AID 657; active = well fitted curve in the direction sought with a large enough effect; an effect the other way counts as inactive or inconclusive;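 note: cells exposed to compound for 16 hours at 37 °C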). In outline:
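Readout: caspase-cleaved peptide-aminoluciferin substrate driving luciferase light in SH-SY5Y neuroblastoma cells after 16 h treatment. Response normalized to DMSO and 10 uM staurosporine controls.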

Test [17] can be described thus: Cellular Toxicity (caspase-3) BJ (AID 658; active = well fitted curve in the direction sought with a large enough effect; an effect the other way counts as inactive or inconclusive;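 note: 0% = DMSO basal and 100% = 10 µM staurosporine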). In outline: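 Luminescent aminoluciferin-substrate cleavage reports caspase 3/7 activity in normal human BJ fibroblasts after 16 hr compound exposure at 37 °C. Normalized to DMSO (basal) and 10 uM staurosporine (100%); AC50 from Hill fit of concentration-response.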
Test [18] is described as follows: qHTS assay for small molecule agonists of the antioxidant response element (ARE) signaling pathway (AID 651741; active = well fitted activation curve with a large enough effect in the signal ratio; the % refers to the signal ratio; note: potency is the fitted concentration of half-maximal effect; for activation: % of control where 0% means no effect). In outline: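 Compounds in DMSO are pinned onto HepG2 ARE-bla cells (2,000/well) that were preincubated 5 h; plates stay 16 h at 37 C, then beta-lactamase activity is detected with LiveBLAzer B/G substrate by fluorescence.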
Test [19] is described as follows: qHTS assay for small molecule disruptors of the mitochondrial membrane potential - 5 hr assay (AID 651755). Note: % is set by controls: 0 for no effect and ±100 for the full control effect; nearly all actives have a fitted effect of over 40% in size. In a few lines:
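HepG2 cells, attached overnight at 37C, were exposed to compound or DMSO for 5 hr at 37C, 5% CO2. Mito-MPS dye was then added for 30 min, and fluorescence read at 490/535 nm (monomers) and 540/590 nm (aggregates).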

Test [20] has as its target Peroxisome proliferator-activated receptor alpha (Homo sapiens) (UniProt Q07869). In words: qHTS assay for small molecule agonists of the peroxisome proliferator-activated receptor alpha (PPARalpha) signaling pathway (AID 651778; active = well fitted curve in the direction sought with a large enough effect; an effect the other way counts as inactive or inconclusive; note: % of control where 0% means no effect). The settings on record: PathHunter PPARalpha complementation, chemiluminescence, 6 h; stronger effect = higher value. In a few lines:
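Cells plated at 2,000/well and held overnight at 37 C, 5% CO2, then compound added by pin tool for 6 hr; after PathHunter detection reagent and 60 min at room temperature, chemiluminescence from enzyme complementation was read.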

Sequence of Peroxisome proliferator-activated receptor alpha (Homo sapiens) (Q07869 whole entry, looked up): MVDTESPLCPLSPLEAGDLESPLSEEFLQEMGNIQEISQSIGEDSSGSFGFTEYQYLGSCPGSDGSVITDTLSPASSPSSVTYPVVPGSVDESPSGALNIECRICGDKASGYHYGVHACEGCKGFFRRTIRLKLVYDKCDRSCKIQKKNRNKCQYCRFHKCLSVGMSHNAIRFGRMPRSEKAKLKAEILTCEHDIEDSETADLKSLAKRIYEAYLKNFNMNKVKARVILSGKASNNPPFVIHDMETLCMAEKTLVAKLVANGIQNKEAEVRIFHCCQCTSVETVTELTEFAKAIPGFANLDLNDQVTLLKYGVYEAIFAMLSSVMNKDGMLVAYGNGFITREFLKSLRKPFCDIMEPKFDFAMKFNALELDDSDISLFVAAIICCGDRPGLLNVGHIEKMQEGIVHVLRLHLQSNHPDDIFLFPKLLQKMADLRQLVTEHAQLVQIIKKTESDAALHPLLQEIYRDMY
Sequence of Nucleoprotein (Lymphocytic choriomeningitis virus (strain Armstrong)) (P09992 whole entry, looked up): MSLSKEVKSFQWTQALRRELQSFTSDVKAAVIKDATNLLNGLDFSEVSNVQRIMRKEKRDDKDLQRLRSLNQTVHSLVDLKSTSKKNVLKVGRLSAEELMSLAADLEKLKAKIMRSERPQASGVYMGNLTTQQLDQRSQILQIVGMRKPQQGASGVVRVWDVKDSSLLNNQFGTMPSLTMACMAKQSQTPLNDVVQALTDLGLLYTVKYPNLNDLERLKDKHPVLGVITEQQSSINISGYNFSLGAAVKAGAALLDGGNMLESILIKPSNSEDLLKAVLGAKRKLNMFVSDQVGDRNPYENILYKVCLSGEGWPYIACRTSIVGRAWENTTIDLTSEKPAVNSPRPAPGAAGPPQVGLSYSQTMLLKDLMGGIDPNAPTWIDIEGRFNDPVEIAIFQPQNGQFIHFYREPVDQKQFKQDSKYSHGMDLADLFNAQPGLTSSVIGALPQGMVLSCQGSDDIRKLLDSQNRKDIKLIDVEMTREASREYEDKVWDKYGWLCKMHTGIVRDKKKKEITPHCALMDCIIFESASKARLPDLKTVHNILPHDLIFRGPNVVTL

`C=C1C[C@@]23CC[C@H]4[C@@](C)(CCC[C@@]4(C)C(=O)OC4OC(CO)C(O)C(O)C4O)[C@@H]2CC[C@]1(OC1OC(CO)C(O)C(O)C1OC1OC(CO)C(O)C(O)C1O)C3` (stereo not given in full): the call in [1] was inactive. The Potency result in test [2], in test [3], in test [4] and in [5] was “inactive” each time.
In the case of `COc1ccc2c(c1)CCC1C2CC[C@@]2(C)C1CC[C@@H]2NCCCCCCN1C(=O)C=CC1=O` (stereo not given in full), the Potency entry in test [6], in [2], in test [3], in test [4] and in test [5] was “inactive” in each case. Besides, the outcome in test [1] was inactive.
Regarding `O=C(O)/C=C/C(O)c1ccc(Cl)cc1` (stereo not given), the Potency result in [6], in test [2], in [3], in test [4] and in test [5] was “inactive” throughout.
Regarding `c1ccc2c(c1)-c1cccc3cccc-2c13`, the Potency was > 92 µM (inactive) in [7]; > 92 µM (inactive) in [8]; > 92 µM (inactive) in test [9]; > 92 µM (inactive) in test [10]; > 92 µM (inactive) in test [11]; “inactive and 30.6 µM (active)” in [18]. Also, the call in test [12], in [13], in test [14], in [15], in [16] and in test [17] was inactive. Besides, the Potency entry in test [19], in test [2], in [3], in test [4] and in [5] was “inactive” in each case. Also, the max response in test [20] is -3.35% (inactive) and -1.28% (inactive).
For the molecule `NC1C=CC=C(C(=O)O)C1` (stereo not given), the Potency entry in [6], in test [2], in [3], in [4] and in test [5] was “inactive” each time. Further, the molecule was called inactive in test [1].
As for `Cn1ccnc1`, the Potency result in [6], in [2], in [3], in test [4] and in [5] was “inactive” in each case. Further, the call in [1] was inactive.
`CCCCCCCCCCCCCCCC(=O)OC(CC(=O)O)C[N+](C)(C)C` (stereo not given): the Potency result in test [6], in test [2], in [3], in [4] and in [5] was “inactive” throughout.
With `CC(C)c1ccc(C=O)cc1`, the Potency result in test [2], in test [3], in test [4] and in test [5] was “inactive” in each case.
Turning to `CCCCCC(O)CCCC(=O)O` (stereo not given), the Potency result in test [6], in test [2], in test [3], in test [4] and in test [5] was “inactive” throughout. In [1], the outcome was inactive.
For the molecule `O=C1O/C(=C/Br)CCC1c1cccc2ccccc12` (stereo not given), the Potency result in test [6], in test [2], in [3], in test [4] and in test [5] was “inactive” in each case.
Turning to `COC(=O)C1=C(C)NC(C)=C([N+](=O)[O-])C1c1ccccc1C(F)(F)F` (stereo not given), the Potency entry in test [6], in [2], in test [3], in test [4] and in test [5] was “inactive” in each case.
Turning to `Oc1ccccc1Cl`, the Potency in test [7], in [8], in [9], in test [10] and in test [11] was > 92 µM (inactive) each time. The call in test [12], in [13], in test [14], in test [15], in [16] and in test [17] was inactive. Moreover, the Potency result in test [18], in [19], in [2], in test [3], in test [4] and in test [5] was “inactive” throughout. Moreover, in test [20], the max response was -3.34% (inactive).
Turning to `O=C(O)CNC(=O)C(CS)Cc1ccccc1` (stereo not given), the Potency result in [6], in [2], in [3], in [4] and in test [5] was “inactive” each time. Besides, the call in test [1] was inactive.
